# Assay results as given in PubChem BioAssay (NCI).
# This is part of a sample that, as a whole, favours compounds with a hit. Of some 83,000 tested, about 20% had one in any assay.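 Assay: single dose, 48 h. Readout: percent growth (0 = no net growth; negative = cell death). Active: <10.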 Calls of active or inactive are those of the source.
# System: MDA-MB-468 breast
# Experiment: NCI-60 one-dose screen, 48 h (100 = growth as untreated, 0 = no growth, -100 = all killed)
# Details: 10 µM unless noted
row,Compound,growth
1,C(/C=C/c1ccccc1)=Nc1ccc(CCc2ccc(N=C/C=C/c3ccccc3)cc2)cc1,83.3% (inactive)
2,COc1ccc(-c2nn(-c3ccc(Cl)cc3)cc2-c2nc3ccccc3[nH]2)cc1,106% (inactive)
3,CCOc1nc(-c2ccccc2)cc2c(O)c(C(=O)NN)[nH]c(=O)c12,110% (inactive)
4,COc1ccc(CC2c3cc(OC)c(OC)cc3CC[N+]2(C)CCC(=O)OCCCCCOC(=O)CC[N+]2(C)CCc3cc(OC)c(OC)cc3C2Cc2ccc(OC)c(OC)c2)cc1OC (stereo not given),88.3% (inactive)
5,N#Cc1cccc(CN2CCC3=C(C2)C(=O)N(Cc2ccc(Cl)cc2)C2=NCCCN23)c1,-16.1% (active)
6,CC(C)N(CCOc1ccc(-c2nc3sccn3c2-c2ccnc(S(C)(=O)=O)n2)cc1)C(C)C,9.31% (active)
7,N=c1ccc2nc3c(cc(N)c4ccccc43)oc-2c1,-78.4% (active)
8,O=C(CSc1nc2ccc([N+](=O)[O-])cc2[nH]1)Nc1cccc([N+](=O)[O-])c1,-1.47% (active)
9,Cc1nc2ccccc2n1-c1ncnc2c1CC(C)c1ccccc1N2C (stereo not given),80.9% (inactive)
10,CC(C)C/C=C/C=C/C(=O)N[C@@H](CC(N)=O)C(=O)N[C@@H]1C(=O)N[C@H](c2ccc(O)cc2)C(=O)N[C@H](CCCN)C(=O)N[C@H]([C@@H](C)O)C(=O)N[C@H](c2ccc(O)cc2)C(=O)N[C@H](c2ccc(O)cc2)C(=O)N[C@H]([C@H](C)O)C(=O)N[C@H](Cc2ccccc2)C(=O)N[C@H](CCCN)C(=O)N[C@H](c2ccc(O[C@H]3O[C@@H](CO)[C@@H](O)[C@@H](O)[C@H]3O[C@@H]3O[C@H](CO)[C@H](O)[C@H](O)[C@@H]3O)cc2)C(=O)N[C@H]([C@H](C)O)C(=O)N[C@H](c2ccc(O)cc2)C(=O)NCC(=O)N[C@H](CC(C)C)C(=O)N[C@H](C)C(=O)N[C@H](c2ccc(O)c(Cl)c2)C(=O)O[C@@H]1C(N)=O,66.7% (inactive)
